Experimental data: the supplement of paper PMC4466236
The full ranking holds about 33,000 sequences; the median of “E-score (dimensionless, -0.5 to 0.5)” is about -0.058, and the highest 2% start at about 0.35. The full list was thinned out, with the highest values kept by preference.

System: MvaT
Experiment: PBM 8-mer E-score (mean of HK and ME arrays) (E-score (dimensionless, -0.5 to 0.5)); higher = stronger relative binding preference
Protocol: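 Protein binding microarray: GST-tagged full-length MvaT (P. aeruginosa PAO1) bound to two universal double-stranded 60-mer arrays (ME and HK), each with a constant 25-mer primer and a variable 35-mer region covering all 8-mers. The 8-mer E-score (rank-based, range -0.5 to 0.5, >0.45 = specific binding) is the mean of the two arrays.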

Sequence	PBM 8-mer E-score
AACTTAGG	0.182
GCGGGTTA	0.0558
AAAATAAG	0.331
ATTTTAAG	0.225
ATAGTAAT	0.353
AGAATAAA	0.255
CTGTTATC	0.0487
ATAGTATG	0.21
GGATTAAA	0.232
ATTATAGG	0.304
TAATGTAA	0.373
GATATTCC	0.229
ATACATAA	0.336
AAGATATA	0.419
ACGCACTC	-0.0389
AACCTGGA	-0.275
TCTTATAA	0.369
ACTAATAT	0.407
CCTGGCGC	-0.207
CTATAAGA	0.188
ATATTAAC	0.434
CTATTTAA	0.274
AATTATTG	0.351
GATACTAA	0.213
GGATATTA	0.332

Sequence	PBM 8-mer E-score
ACTATAAC	0.334
AACGTTTG	0.0612
ACTAATAA	0.399
CACTTGCA	-0.05
ATAAATAG	0.358
AATATAGT	0.398
CCCTAAGA	-0.184
ATAACTCG	0.255
ATTTACGA	0.167
GAACATAA	0.256
AAGAAGAC	-0.0906
AGATTAAC	0.173
GCCTTGGA	-0.206
AAAGTTAG	0.353
AACAAAAA	0.239
ATTATTTC	0.352
ACGTTAAA	0.256
CCAATAAA	0.302
CGAATTAA	0.308
AACTTTCG	0.255
CGGAGGGA	-0.311
GAACTTAA	0.263
AGATATAT	0.46
GAAAATAC	0.134
CATATAGG	0.151

Sequence	PBM 8-mer E-score
GACCCTAC	-0.272
GGAATAAA	0.289
CCGTTATA	0.308
AAATAGTT	0.351
AATTAAGA	0.277
TAATAGTA	0.362
TATAAACA	0.373
GCGGGGAA	-0.103
CGGAGAGA	-0.145
ACTGTAAT	0.351
ACAAATAC	0.247
GTAAATCA	0.189
AGGTTAAA	0.0501
ATAAGTTA	0.441
CATACAAA	0.206
TACCAAGA	-0.0377
ACCCTTCC	-0.184
TGCTATAA	0.285
TAAATAAA	0.421
CAATGAGA	-0.0714
ATTATTTG	0.351
AGCGCCTA	-0.16
GCCTAAAA	-0.0431
ACAGGTGC	-0.152
AGTTAAAT	0.383

Sequence	PBM 8-mer E-score
GCAAACAA	0.0823
TCTGAGAA	-0.0369
AGTTTAAG	0.257
ATAAATAT	0.44
CATTGTAC	0.151
CTAAAAAG	0.00374
CTATTAAG	0.17
ATTATACA	0.388
ATAATTTC	0.386
CATAATTC	0.223
CGCACACG	-0.149
AGTCATCG	-0.269
AACTATAG	0.236
TATATGAA	0.382
AATAATGA	0.361
ATTAAGAA	0.282
AAAGCTCC	-0.295
AACTAGTT	0.392
ATTATCAA	0.321
AGGAGCAG	-0.32
GCTGCCCA	-0.142
GCTCTCGA	-0.0844
GTATAAAC	0.316
GGCGATAA	0.137
GCTTATTA	0.254

Sequence	PBM 8-mer E-score
ACCTCTAC	-0.178
CCTCAAAC	-0.125
CCGTGCGA	-0.193
GAAGTTTA	0.304
CATAACAA	0.0795
CCTTACCG	-0.129
ATATAAGC	0.311
AAAAAGTT	0.357
AAATTAGG	0.165
CTTATCGC	0.049
GTAACTCA	0.116
AAATTGTA	0.267
GGTAATTA	0.286
GCCGCTGA	-0.231
AAATTGTT	0.351
ATAGTTTC	0.275
ACACATAA	0.273
TACCTCAA	0.05
AGACTAAC	0.00982
GTTGGCCA	-0.0756
TATATGCA	0.412
AAATATCA	0.304
ATGATAAC	0.178
AACATAAA	0.286
ACTTGCAG	0.0173

Sequence	PBM 8-mer E-score
CCTAAATA	0.226
CTCCGGTA	-0.227
GTTTAAGA	0.246
ATCGTCAC	-0.196
GTGAACCA	-0.139
CGATACGC	-0.172
GATAGAAA	0.105
ACTATTAC	0.32
ATTTAGAA	0.321
GCAATAGA	0.127
TAAATAGA	0.291
ACTATAAG	0.273
CCAATGAC	-0.153
CTAGGCCA	-0.211
GAAAAAAA	0.0648
ACTGTAAC	0.246
ATTAGCAC	0.0511
AAATTATT	0.401
TAAGTATA	0.282
ATACACAG	0.0306
GAGGCCCA	-0.232
AGATATTG	0.191
GTTAAAAA	0.239
ATCCTGGA	0.0568
CGTCCAGA	-0.16

Sequence	PBM 8-mer E-score
CTTCAACA	0.0315
CTTTAATA	0.344
ATTTTATG	0.234
AACAAAAT	0.35
TAAATCTA	0.183
CCTTCAAA	-0.128
GAGGAGTA	-0.153
CATATTAA	0.418
GTGTTAAA	0.177
CTCCGCCA	-0.247
CTTACTTC	0.208
ACATCCCA	-0.00783
TAATACCA	0.336
AAAAGTGA	0.0292
GGACTCCC	-0.283
ATATACAA	0.406
CCAAATCC	-0.193
TAGTAATA	0.352
CAATATAC	0.386
CCGACACG	-0.209
AGGGGAGA	-0.145
AGAATAGG	-0.0847
AGATTAAT	0.379
ATAATAAT	0.463
ATTTATAC	0.383

Sequence	PBM 8-mer E-score
AAAACAAG	0.122
CTAACTAA	0.286
GAATAAGA	0.201
GACCACCC	-0.296
GAATGCGA	0.0642
CAACAATA	0.289
AAGTTACA	0.264
ATAATTAA	0.456
AAAAGTCA	0.0201
GTTAATCA	0.183
GTGTAACA	0.206
CAAATTAG	0.18
AATCGAAC	0.176
GTATAGAA	0.0668
ACTTAAAG	0.159
AATAAAAG	0.309
CCTATATC	0.0838
TCTTTAAA	0.227
GCGTCAGA	-0.131
CCCACACC	0.0355
ATTTATAG	0.342
GAGATTAC	0.135
ACCCCATA	-0.17
GAAAATTA	0.304
AACCCGTC	-0.0101

Sequence	PBM 8-mer E-score
AGATATGG	0.00259
AATAAATC	0.319
CTATATTC	0.204
TTAAGAAA	0.242
CCAAATTA	0.228
CAAATATC	0.233
GTAAAAAA	0.137
ATATTATG	0.411
ACATAATA	0.401
TCGTATAA	0.148
TACAAATA	0.355
GATTGTAA	0.109
AAATATGT	0.348
CGATTAAA	0.218
AATATAGA	0.365
ACCTTGCG	-0.0997
AATCGTGG	-0.0233
ATATACAC	0.336
AGCCTGTA	-0.00993
